According to PubChem BioAssay AID1159580 (chemical genetic matrix, 2015):
Screen size: about 5,500 compounds; about 2,000 (36%) were called active. About 18% were inconclusive and are not listed. Cut-off read from the data, not from the text of the source: active = normalized growth mostly below about 0.91 (no sharp cut-off); inconclusive = no clear call, values can overlap the other calls; inactive = mostly above about 0.92. Some of the results follow.

Assay: chemical genetic growth profiling, strain panel (AID 1159580);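 note: tested at 20 µM; growth read once vehicle control cultures reached saturation at 30 °C; 1 = growth at the plate median or of vehicle wells; lower values mean less growth of the strain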
Settings: S. cerevisiae deletion strains, growth OD
[1] = locus YHR030C, strain SLT2, hits give low values
[2] = locus YHR079C, strain IRE1, hits give low values
[3] = locus YJL095W, strain BCK1, hits give low values
[4] = locus YJR066W, strain TOR1, hits give low values
[5] = locus YLR113W, strain HOG1, hits give low values
[6] = locus YNL183C, strain NPR1, hits give low values
[7] = locus YOR231W, strain MKK1, hits give low values
[8] = locus YPL256C, strain CLN2, hits give low values

Measured: normalized growth

CCOC(=O)NC(=S)Nc1ccc(C(C)(C)C)cc1NC(=S)NC(=O)OCC
inactive: locus YAR019C, strain CDC15, hits give low values 0.986 | locus YBL105C, strain PKC1, hits give low values 0.985 | locus YBR135W, strain CKS1, hits give low values 0.98 | locus YBR136W, strain MEC1, hits give low values 0.979 | locus YBR160W, strain CDC28, hits give low values 0.991 | locus YDL017W, strain CDC7, hits give low values 0.989 | locus YDL028C, strain MPS1, hits give low values 0.979 | locus YDL101C, strain DUN1, hits give low values 0.982 | locus YDL108W, strain KIN28, hits give low values 0.985 | locus YDL132W, strain cdc53, hits give low values 0.983 | locus YDL214C, strain PRR2, hits give low values 0.94 | locus YDR052C, strain DBF4, hits give low values 0.982 | locus YDR054C, strain cdc34, hits give low values 0.983 | locus YDR226W, strain ADK1, hits give low values 0.988 | locus YDR477W, strain SNF1, hits give low values 0.921 | locus YER123W, strain YCK3, hits give low values 0.879 | locus YER133W, strain GLC7, hits give low values 0.934 | locus YFL009W, strain cdc4, hits give low values 0.974 | locus YFL029C, strain CAK1, hits give low values 0.985 | locus YFR003C, strain YPI1, hits give low values 0.986 | locus YFR019W, strain FAB1, hits give low values 0.922 | locus YFR028C, strain CDC14, hits give low values 0.986 | locus YGR040W, strain KSS1, hits give low values 0.923 | locus YGR052W, strain FMP48, hits give low values 1.04 | locus YGR092W, strain DBF2, hits give low values 0.572 | [1] 1.08 | [2] 0.985 | locus YHR082C, strain KSP1, hits give low values 1.05 | locus YHR205W, strain SCH9, hits give low values 0.985 | locus YIL147C, strain SLN1, hits give low values 0.978 | [3] 0.995 | locus YJL128C, strain PBS2, hits give low values 0.944 | locus YJL157C, strain FAR1, hits give low values 0.911 | locus YJR016C, strain ILV3, hits give low values 0.981 | locus YJR066W, strain TOR1 (second series), hits give low values 0.778 | [4] 1.06 | locus YKL048C, strain ELM1, hits give low values 0.928 | locus YKL067W, strain YNK1, hits give low values 0.932 | locus YKL101W, strain HSL1, hits give low values 0.961 | locus YKL193C, strain SDS22, hits give low values 0.987 | locus YKL203C, strain TOR2, hits give low values 0.989 | [5] 1.02 | locus YLR133W, strain CKI1, hits give low values 0.948 | locus YLR403W, strain SFP1, hits give low values 0.91 | locus YML070W, strain DAK1, hits give low values 0.925 | locus YMR001C, strain CDC5, hits give low values 0.985 | locus YMR205C, strain PFK2 (second series), hits give low values 0.924 | locus YMR277W, strain FCP1, hits give low values 0.981 | locus YNL006W, strain LST8, hits give low values 0.98 | locus YNL020C, strain ARK1, hits give low values 0.928 | locus YNL161W, strain CBK1, hits give low values 0.986 | [6] 1.06 | locus YNL207W, strain RIO2, hits give low values 0.981 | locus YNL222W, strain SSU72, hits give low values 0.98 | locus YNL307C, strain MCK1 (second series), hits give low values 0.926 | locus YOL078W, strain AVO1, hits give low values 0.979 | locus YOL136C, strain PFK27, hits give low values 0.931 | locus YOR061W, strain CKA2, hits give low values 0.712 | locus YOR119C, strain RIO1, hits give low values 0.959 | [7] 0.997 | locus YOR329C, strain SCD5, hits give low values 0.983 | locus YPL031C, strain PHO85, hits give low values 0.93 | locus YPL153C, strain RAD53, hits give low values 0.897 | locus YPL204W, strain HRR25, hits give low values 0.924 | locus YPL209C, strain IPL1, hits give low values 0.989 | [8] 1.04 | locus YPR025C, strain CCL1, hits give low values 0.986 | locus YPR106W, strain ISR1, hits give low values 0.986 | locus YPR111W, strain DBF20, hits give low values 0.978 | strain NNK1, hits give low values 0.981 | strain TSCII, hits give low values 0.985

CCC(C)n1ncn(-c2ccc(N3CCN(c4ccc(OC[C@H]5CO[C@](Cn6cncn6)(c6ccc(Cl)cc6Cl)O5)cc4)CC3)cc2)c1=O (some centres undefined)
active: [1] 0.104 | [2] 0.19 | [3] 0.112 | [4] 0.0832 | [5] 0.187 | [6] 0.183 | [7] 0.177 | [8] 0.188
